# According to PubChem BioAssay (NCI):
# The panel holds about 79,000 compounds, 15% with a hit somewhere; the sample as a whole holds those more often. Unmarked numbers belong to inactive results. Active and inactive are the calls of the source. No stated cut-off is given here; in the data, active means growth inhibition above about 70%; inactive means the rest.
# Tests used:
# [1] = NCI Yeast Anticancer Drug Screen. Data for the rad50 strain (AID 155);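 further: 0% = growth of vehicle-only cultures of the same strain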; conditions: S. cerevisiae rad50 strain growth inhibition, stronger effect = higher value
# Outline: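 A DNA repair-deficient yeast mutant serves as the test organism; compound-induced growth inhibition is calculated against vehicle-treated cells.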
# [2] = NCI Yeast Anticancer Drug Screen. Data for the mec2-1 strain (AID 157); conditions: S. cerevisiae mec2-1 strain, stronger effect = higher value
# Outline: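 Yeast mec2-1 mutant treated with compound. Readout: growth inhibition vs vehicle controls.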
# [3] = NCI Yeast Anticancer Drug Screen. Data for the sgs1 mgt1 strain (AID 161);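 further: 0% = growth of cultures given vehicle only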; conditions: S. cerevisiae sgs1 mgt1 strain, stronger effect = higher value
# Outline: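 Test agents were incubated with a DNA-repair-mutant yeast strain. Growth was then read and compared against vehicle-treated controls.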
# [4] = NCI Yeast Anticancer Drug Screen. Data for the cln2 rad14 strain (AID 165);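 further: 0% = growth equal to vehicle treated cultures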; conditions: S. cerevisiae cln2 rad14 strain, stronger effect = higher value
# Outline: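 cln2 rad14 yeast strain; compound exposure; growth inhibition read vs vehicle controls.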
# [5] = NCI Yeast Anticancer Drug Screen. Data for the bub3 strain (AID 167); conditions: S. cerevisiae bub3 mutant strain, stronger effect = higher value
# Outline: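 Inhibition values come from growth of compound-treated mutant yeast normalised to vehicle-treated controls.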
# [6] = NCI Yeast Anticancer Drug Screen. Data for the mlh1 rad18 strain (AID 175); conditions: S. cerevisiae mlh1 rad18 strain growth inhibition, stronger effect = higher value
# Outline: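 Yeast w/ defined DNA-repair lesions; compound exposure; growth vs vehicle controls → % inhibition.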
# [7] = at 5.0 µM (retest, dose inferred, filed as 0.5)
# [8] = at 50.0 µM (retest, dose inferred, filed as 5.0)
Structure (SMILES),"growth inhibition [1, 7]","growth inhibition [1, 8]",growth inhibition ([1]; at 50.0 µM),"growth inhibition [2, 7]","growth inhibition [2, 8]",growth inhibition ([2]; at 50.0 µM),"growth inhibition [3, 7]","growth inhibition [3, 8]",growth inhibition ([3]; at 50.0 µM),"growth inhibition [4, 7]","growth inhibition [4, 8]",growth inhibition ([4]; at 50.0 µM),"growth inhibition [5, 7]","growth inhibition [5, 8]",growth inhibition ([5]; at 50.0 µM),"growth inhibition [6, 7]","growth inhibition [6, 8]",growth inhibition ([6]; at 50.0 µM)
CCCCC1C(=O)N2c3ccccc3-c3ccccc3N2C1=O,-5%,30%,65.5%,4%,33%,6.8%,-3%,23%,43.2%,-4%,8%,14.8%,6%,10%,17.4%,0%,34%,35%
CC(CCC(=O)O)(c1cc(Br)c(O)c(Br)c1)c1cc(Br)c(O)c(Br)c1,19%,91% (active),90.8% (active),-1%,72% (active),90% (active),-2%,75% (active),81.5% (active),-16%,75% (active),92.4% (active),-3%,78% (active),88.6% (active),-14%,87% (active),90.4% (active)
COc1cccc2c1OC(c1cccc3ccccc13)C([N+](=O)[O-])=C2 (configuration not stated),49%,75% (active),62.3%,32%,67%,62.1%,39%,70% (active),61.4%,22%,62%,47%,47%,74% (active),54.8%,49%,81% (active),58.8%
Oc1cc(Cc2ccccc2)c(Cc2ccccc2)cc1O,-32%,96% (active),89.2% (active),-26%,98% (active),91% (active),-8%,96% (active),92.1% (active),-1%,97% (active),89.8% (active),-23%,97% (active),91.5% (active),-43%,96% (active),88.2% (active)
C/C=C/C/C=C/CCC(=O)C1OC1C(N)=O (configuration not stated),98% (active),99% (active),92.3% (active),99% (active),99% (active),93.3% (active),99% (active),99% (active),93.3% (active),98% (active),99% (active),91.4% (active),99% (active),98% (active),91.8% (active),99% (active),99% (active),91.8% (active)
CCOC(=O)/C=C1/C(=O)OC2C1OC1OC(C)(C)OC12 (configuration not stated),9%,99% (active),6.3%,16%,100% (active),34.8%,-5%,100% (active),57%,37%,100% (active),-15.1%,33%,100% (active),26.1%,7%,99% (active),54.8%
O=C(Nc1cccnc1)c1ccc(CSc2ccc(Cl)cc2)o1,56%,97% (active),90.6% (active),41%,98% (active),92.3% (active),48%,97% (active),93.8% (active),40%,94% (active),90.8% (active),50%,63%,92.2% (active),57%,94% (active),92.2% (active)
CCCCN(c1ccccc1)c1ncnc2c1ncn2C,1%,83% (active),89.7% (active),-3%,86% (active),79.8% (active),0%,86% (active),89% (active),0%,76% (active),74.2% (active),6%,88% (active),79.2% (active),5%,89% (active),89.9% (active)
CNC(=S)N(C)C(=S)Nn1c(=O)c(C)nn(C)c1=S,-24%,59%,70.8% (active),-23%,96% (active),79.7% (active),-19%,50%,87% (active),-3%,66%,57.9%,-18%,77% (active),78.4% (active),-27%,97% (active),72.5% (active)
